Assay results taken from paper PMC10726135, “HNF4α isoforms regulate the circadian balance between carbohydrate and lipid metabolism in the liver”.
Over roughly 18,000 sequences, “log2 normalized intensity” has its median near 0.39; the highest 2% begin near 6.6. For the sample, the highest values were picked, then their nearest neighbours and some sequences at random.

target: T1, HNF4alpha2 (COS-7 nuclear extract) (Homo sapiens, UniProt P41235 1-474); assay: protein-binding microarray; COS-7 nuclear extract on double-stranded Agilent 4x180k PBM; binding buffer, salt, pH and temperature not given in the material; high values mean tight binding; conditions: chain copies: 2; label: 3' end of strand 1 on the slide; dsDNA, one strand shown
T1 sequence: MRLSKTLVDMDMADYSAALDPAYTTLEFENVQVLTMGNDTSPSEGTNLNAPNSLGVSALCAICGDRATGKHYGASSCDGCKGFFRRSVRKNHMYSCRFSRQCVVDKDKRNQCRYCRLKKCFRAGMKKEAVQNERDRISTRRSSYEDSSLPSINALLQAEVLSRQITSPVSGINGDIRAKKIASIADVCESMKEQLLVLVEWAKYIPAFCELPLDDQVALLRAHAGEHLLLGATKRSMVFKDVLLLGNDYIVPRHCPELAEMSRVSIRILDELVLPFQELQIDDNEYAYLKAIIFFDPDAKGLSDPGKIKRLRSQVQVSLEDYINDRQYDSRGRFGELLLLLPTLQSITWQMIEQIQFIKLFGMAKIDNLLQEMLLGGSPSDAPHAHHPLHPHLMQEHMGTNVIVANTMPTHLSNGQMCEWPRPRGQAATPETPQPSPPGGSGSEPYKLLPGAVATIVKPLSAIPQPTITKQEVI
In short: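 A custom Agilent SurePrint G3 4x180k array, spotted in quadruplicate with ~44,000 test sequences as ~60-nt oligonucleotides made double-stranded, was incubated with nuclear extracts. The extracts came from COS-7 cells transiently transfected by CaPO4 with a human HNF4α isoform expression vector. Bound HNF4α was imaged on an Agilent G2565CA scanner at 2-µm resolution, and the binding signal was taken as Agilent software's background-corrected, normalized gProcessedSignal.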

| Sequence | binding signal [log2 normalized intensity] |
| --- | --- |
| TCTTCTTCTGGGGACTTCGGTCTTTTTTCTGCCTAGGGAGATTAGAGTATCGGTCGA | 2.18 |
| AGTTTGGTGGACTTTGGCCGTGAAGCCGTCGCCTAGGGAGATTAGAGTATCGGTCGA | 6.2 |
| TGATAGCCTTTTACCTTGGCAGCCACTGAGGCCTAGGGAGATTAGAGTATCGGTCGA | -0.876 |
| ATATTTTCTTTGTGCTATTTTTGGCTTGGTGCCTAGGGAGATTAGAGTATCGGTCGA | 2.13 |
| TTGTTTAGGTACAAAGTCCATTGGAAGCCAGCCTAGGGAGATTAGAGTATCGGTCGA | 5.82 |
| ATCTACCCTTGACAATTCCTATTCATTCCCGCCTAGGGAGATTAGAGTATCGGTCGA | -0.0843 |
| AGTCTAACTTTGGACTTTTATGTTAAGATCGCCTAGGGAGATTAGAGTATCGGTCGA | 2.25 |
| TATGTGGTGGAATGGAAAGAATATGAACTTGCCTAGGGAGATTAGAGTATCGGTCGA | 1.66 |
| ACTGATCTCTGGCTTGATCCCTGAACTTTGGCCTAGGGAGATTAGAGTATCGGTCGA | 3.32 |
| GGGCAGGGTCAGAACCTGCCCATGACCTTTGCCTAGGGAGATTAGAGTATCGGTCGA | 5.92 |
| GTCCCAGGGCAAAGGTCACCAGCTAAGCTGGCCTAGGGAGATTAGAGTATCGGTCGA | 5.83 |
| CAAAGGTCATAATTTGATCCAGTGTGCAAAGCCTAGGGAGATTAGAGTATCGGTCGA | 3.35 |
| CTTTGGCCAAGGGCAGTGTTTGCCCAGCTTGCCTAGGGAGATTAGAGTATCGGTCGA | 0.106 |
| TCTTTGTTCAGAGGGCATGTTGAGTGGAATGCCTAGGGAGATTAGAGTATCGGTCGA | 2.13 |
| GTTGAGGAGTTTGTACTTTATCCTACAAGGGCCTAGGGAGATTAGAGTATCGGTCGA | 2.25 |
| AACTTCTTCCAATGAAAGGTTAACCTGCTGGCCTAGGGAGATTAGAGTATCGGTCGA | 1.36 |
| ACCTTTAGCACCGTAAGAGAGTATTTCCCAGCCTAGGGAGATTAGAGTATCGGTCGA | 1.13 |
| CAGAGAGAAGCCACTGCGACCTTTGCCCTCGCCTAGGGAGATTAGAGTATCGGTCGA | 9.89 |
| TCCCTTTGATATTTATCAAGATGAACTTTGGCCTAGGGAGATTAGAGTATCGGTCGA | 4.93 |
| TAGACTTTGGACCTGGCCTGCGGGGTCAGGGCCTAGGGAGATTAGAGTATCGGTCGA | 5.39 |
| ATGTGGGGAAACTGGACTGTAATTTGTGGTGCCTAGGGAGATTAGAGTATCGGTCGA | 1.43 |
| AATGTGCCCTTTGACCTCTCTCTCCTAACTGCCTAGGGAGATTAGAGTATCGGTCGA | 6.48 |

| Sequence | binding signal [log2 normalized intensity] |
| --- | --- |
| AAAGTCTTTCTCTTTCAAGATAACAAGGCAGCCTAGGGAGATTAGAGTATCGGTCGA | 1.37 |
| CTGGCTTTCATTCCACTGACTTGCAACCTTGCCTAGGGAGATTAGAGTATCGGTCGA | 0.803 |
| GGACTTTGGCCCTCAGCCCAATGTGGTAGGGCCTAGGGAGATTAGAGTATCGGTCGA | 5.47 |
| AAAGCCTAGGCTCCAGGGCACTGCCCTTTGGCCTAGGGAGATTAGAGTATCGGTCGA | 3 |
| GTGGGCAAGTTATCTCGGGGTGGCATGTATGCCTAGGGAGATTAGAGTATCGGTCGA | 1.14 |
| ATTTATCAAGATGAACTTTGACCCACCTACGCCTAGGGAGATTAGAGTATCGGTCGA | 8.26 |
| CTGACCTTTGCCCCCAGCCTCTCACAGTAGGCCTAGGGAGATTAGAGTATCGGTCGA | 6.87 |
| CTTCCCAGCTGCTGGTCAAAGGGCATTACTGCCTAGGGAGATTAGAGTATCGGTCGA | 4.94 |
| CCTTTCATGTACTGTTCAGTTCCTATTTCAGCCTAGGGAGATTAGAGTATCGGTCGA | 1.72 |
| AGATCAGATGGGGTGAACTTTGGACCACATGCCTAGGGAGATTAGAGTATCGGTCGA | 7.41 |
| TTTGCCAAAGCATAGCAAGAGTGACCTTTGGCCTAGGGAGATTAGAGTATCGGTCGA | 6.6 |
| AACATGGACTTTGTTGTTTGCCTCTGAAAAGCCTAGGGAGATTAGAGTATCGGTCGA | 2.31 |
| CAAGAGTGACCTTTGCTCCAGTTCCCAATAGCCTAGGGAGATTAGAGTATCGGTCGA | 6 |
| TTAATGTGCTTGTCTGACTGCTGCCAAAGGGCCTAGGGAGATTAGAGTATCGGTCGA | -0.631 |
| TTTATCCTTTTTTGAAGGTTAAAGTCCATTGCCTAGGGAGATTAGAGTATCGGTCGA | 7 |
| CATTCACATGACCTTTGTCCGTTCCTGCCTGCCTAGGGAGATTAGAGTATCGGTCGA | 5.92 |
| CACTTCTGAAAAAAATATTGAACAAAGATTGCCTAGGGAGATTAGAGTATCGGTCGA | -0.491 |
| CAGTTGACCTTTGAACACCACAAGTTTGAAGCCTAGGGAGATTAGAGTATCGGTCGA | 6.31 |
| CTCTTTGGTGCAAAGGTCAGGACAAGGCTCGCCTAGGGAGATTAGAGTATCGGTCGA | 4.3 |
| CTTTGTAGCACTTTGGACCTCCACTTTGGAGCCTAGGGAGATTAGAGTATCGGTCGA | 3.1 |
| TGCATCAGTGCTGACCTACCTGACCTGGCAGCCTAGGGAGATTAGAGTATCGGTCGA | 1.28 |
| AACGGCCCAGGGTTAGAGGATGACCTTCCCGCCTAGGGAGATTAGAGTATCGGTCGA | 2.99 |

| Sequence | binding signal [log2 normalized intensity] |
| --- | --- |
| TATCAGTGTTGACCTCTGGACCTCATCTTCGCCTAGGGAGATTAGAGTATCGGTCGA | 5.36 |
| TGCTCAGGGAGAAGCAAATATGTGTCCTCTGCCTAGGGAGATTAGAGTATCGGTCGA | 0.314 |
| TCAGCCTTCTCCGCGGCGGGCCCTCGACCTGCCTAGGGAGATTAGAGTATCGGTCGA | -0.582 |
| TTGCTTAAGCATAGCAAAAGTGACCTTTGCGCCTAGGGAGATTAGAGTATCGGTCGA | 8.56 |
| CTTGTCCAACTCCCCTCCCAAGGCAGCAATGCCTAGGGAGATTAGAGTATCGGTCGA | 4 |
| ATCCCGTGGACTTTGCCTGCCCATCCCGTGGCCTAGGGAGATTAGAGTATCGGTCGA | 3.13 |
| TACAGAATTCTCATGGAGGACTTTGGCCTTGCCTAGGGAGATTAGAGTATCGGTCGA | 7.11 |
| CAGAACAAAGTCCAGTAAGGACAGTTCCAGGCCTAGGGAGATTAGAGTATCGGTCGA | 2.29 |
| TGAACTTTGAACACCTCTTCTTTCTTCTCTGCCTAGGGAGATTAGAGTATCGGTCGA | 3.92 |
| TGGTATGCTAGAGTACTTGGACTTTAACCTGCCTAGGGAGATTAGAGTATCGGTCGA | 9.48 |
| TCACTGTAACCTTTGCCCCCCAAGTTGAAGGCCTAGGGAGATTAGAGTATCGGTCGA | 6.72 |
| GGAATGTCTGACCAACCTGTCCAAAGGTCAGCCTAGGGAGATTAGAGTATCGGTCGA | 7.66 |
| AAGTGTGGTCAAGGGTCAGTTTCTGAGAGTGCCTAGGGAGATTAGAGTATCGGTCGA | 3.65 |
| CACTGGGCTGATGACCTTTGACTGAGATGGGCCTAGGGAGATTAGAGTATCGGTCGA | 5.32 |
| CCTTTGGTGCCTCTTTTTTCTTGTTGACTTGCCTAGGGAGATTAGAGTATCGGTCGA | 2.44 |
| ATCCCCTCCTGGACTTTGGTCTCATGGGCCGCCTAGGGAGATTAGAGTATCGGTCGA | 6.4 |
| TTTGAAAGAAAGAGACCTTTACCCTGACCTGCCTAGGGAGATTAGAGTATCGGTCGA | 3.55 |
| ATCAGTGTACCTGTCCCTACTCAATTATCAGCCTAGGGAGATTAGAGTATCGGTCGA | -0.287 |
| CCCATCCGCAGTGGGAGAGCAAGGGTCAAGGCCTAGGGAGATTAGAGTATCGGTCGA | 3.57 |
| AGACCTTTGACATCACCTAACTTGTGGCTGGCCTAGGGAGATTAGAGTATCGGTCGA | 0.674 |
| CCAAAGTCCTTCCCAAGTCCTGCATGTGTTGCCTAGGGAGATTAGAGTATCGGTCGA | 1.84 |
| AAAACATATTTGCATAATGGAGCAAAGGTCGCCTAGGGAGATTAGAGTATCGGTCGA | 5.4 |

| Sequence | binding signal [log2 normalized intensity] |
| --- | --- |
| TGTTTTTTGCCCTTTGTACCCACACACACCGCCTAGGGAGATTAGAGTATCGGTCGA | 6.48 |
| GTCTAGATGCTGGGCAGCTTGTGTGCGTTTGCCTAGGGAGATTAGAGTATCGGTCGA | 1.56 |
| GTCCAAGATGGCAATGTTCCTGCTCTGTCAGCCTAGGGAGATTAGAGTATCGGTCGA | -0.996 |
| GTTGCTTCCACCTATGAGTCTGTAAAGTCAGCCTAGGGAGATTAGAGTATCGGTCGA | 0.468 |
| TCTTTTCTAAGACATAACACAGGTGACCTTGCCTAGGGAGATTAGAGTATCGGTCGA | 4.03 |
| CAAGGGTCAGTTCATTAAAAAAAAAAAAAAGCCTAGGGAGATTAGAGTATCGGTCGA | 1.19 |
| ACTTTGCCCTTTTTTTCTCTCCCCTTTTAAGCCTAGGGAGATTAGAGTATCGGTCGA | 2.54 |
| TTCCTCCCTTGGAATGTGACCTTAGACCCCGCCTAGGGAGATTAGAGTATCGGTCGA | 8.18 |
| TTGCCCTTTGCCCAACCCTCTCCCACTCCCGCCTAGGGAGATTAGAGTATCGGTCGA | 4.91 |
| CATGCAATCACACTAATCTGTCAGAAAACCGCCTAGGGAGATTAGAGTATCGGTCGA | -0.731 |
| TCTGATACATTGGACAACTGTACTTTGGACGCCTAGGGAGATTAGAGTATCGGTCGA | 7.2 |
| GATAAAGCAGGTTGTACCTTGACCCAAGAAGCCTAGGGAGATTAGAGTATCGGTCGA | 4.88 |
| GTACCTTGACCTTCTCTGTTAACCCTTTGCGCCTAGGGAGATTAGAGTATCGGTCGA | 3.76 |
| CTTATCTTTGACCTTACCAGCCCACTCTTAGCCTAGGGAGATTAGAGTATCGGTCGA | 1.9 |
| CCCCTAAAGGAGGCAAGGTCCAAACTTCTCGCCTAGGGAGATTAGAGTATCGGTCGA | 1.7 |
| AGCAGTCTGAGTAGGAAAGACTTGCTCATTGCCTAGGGAGATTAGAGTATCGGTCGA | -0.18 |
| ACACAATATTATGTTTTGTTATCTGTGCCAGCCTAGGGAGATTAGAGTATCGGTCGA | 1.17 |
| CCAGGCTGATTTAGCTATTTGACCTTCGGCGCCTAGGGAGATTAGAGTATCGGTCGA | 4.92 |
| AGGTTAAGACTTTGAATCAGTAAATATTTGGCCTAGGGAGATTAGAGTATCGGTCGA | 0.901 |
